Shown are actives, neighbours in structure and some others; about 7.4% of the full set was active somewhere.
SMN2 splice enh: SMN2 splice variant enhancement; HEK293 SMN2-luciferase splicing reporter, luminescence, 30-36 h; Potency, µM (series often up to 46.1 µM), for the others: at the highest dose activity change, positive = activation, hits mostly activators; hit rate 2.8% among 210,000; AID 1458; further: % of control where 0% means no effect; nearly all actives have a fitted effect of over 55% in size
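HEK293 cells carry an SMN2 […]–luciferase reporter in which exon 7 inclusion puts luciferase in frame. Cells were plated 10-12 h before compound addition, then incubated 30-36 h at 37C. ONE-Glo luminescence was read; sodium butyrate at 4.5 mM final served as control.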
KinaseGlo FLuc: Kinase-Glo luciferase inhibition (counter-screen) | Q27757 | Kinase-Glo luciferase, ATP luminescence, 8 min | Potency, µM (titrated, usually from 38.3 µM), inactives show at the top dose activity change, negative = inhibition, hits mostly inhibitors | hit rate 0.28% among 200,000 | AID 1379; further: on the % scale 0 is the no-effect control and ±100 the full control effect; nearly all actives have a fitted effect of over 60% in size
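Luminescence was the read-out, taken after 8-minute incubation at ambient temperature. Luciferase turned over luciferin with 10 uM ATP in imidazole pH 7.2 buffer containing KCl, MgCl2, Tween 20 and BSA.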
ELG1 genotoxic: induces genotoxicity in HEK293T cells with luciferase-tagged ELG1; hit rate 1.3% among 330,000; Potency, µM (series often up to 46 µM), without a hit: top-dose activity change, positive = activation, hits mostly activators; HEK293T ELG1-luciferase reporter, luminescence, 16 h; further: % of control where 0% means no effect; nearly all actives have a fitted effect of over 60% in size
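Screening used a luciferase reporter fused to human ELG1 in HEK293T cells. Luminescence was read on a CCD plate imager after 16 hr exposure and 30 min ONE-Glo incubation.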
FLuc counter: inhibits or activates purified firefly luciferase, miR-21 counter-screen; AID 588342; Potency, µM (titrated, usually from 57.5 µM), without a hit: at the highest dose activity change, negative = inhibition, usual class: inhibitors; hit rate 6.9% among 360,000; purified FLuc, Km substrates, luminescence inhibition; P08659;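 further: plate controls were vehicle for no effect and reference inhibitor for full effect; nearly all actives have a fitted effect of over 55% in size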
Target sequence (P08659 whole entry, looked up): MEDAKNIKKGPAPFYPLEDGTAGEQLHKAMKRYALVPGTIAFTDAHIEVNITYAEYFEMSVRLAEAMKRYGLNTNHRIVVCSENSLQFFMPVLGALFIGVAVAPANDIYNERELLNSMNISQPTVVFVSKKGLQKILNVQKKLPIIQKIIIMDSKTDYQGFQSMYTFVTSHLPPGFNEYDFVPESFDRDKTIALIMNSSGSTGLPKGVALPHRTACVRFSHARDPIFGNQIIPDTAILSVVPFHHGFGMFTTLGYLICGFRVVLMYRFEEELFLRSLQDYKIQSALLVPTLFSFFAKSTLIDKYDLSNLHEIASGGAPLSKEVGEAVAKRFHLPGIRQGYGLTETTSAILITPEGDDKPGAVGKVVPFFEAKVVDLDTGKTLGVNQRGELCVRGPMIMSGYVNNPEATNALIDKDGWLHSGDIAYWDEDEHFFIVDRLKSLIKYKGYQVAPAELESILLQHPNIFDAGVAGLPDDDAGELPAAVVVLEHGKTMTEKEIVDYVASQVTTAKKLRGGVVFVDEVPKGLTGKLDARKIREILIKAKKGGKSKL
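Biochemical qHTS of compounds, final roughly 60 µM downward over six points, against 10 nM purified firefly luciferase using Km concentrations of substrates (10 uM D-luciferin, 10 uM ATP) in Tris acetate pH 7.5 buffer; luminescence output.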
Rab9 prom act: Rab9 promoter activation; Huh7 Rab9 promoter-luciferase reporter, luminescence, 24 h; Potency, µM (top dose mostly 9.22 µM), for inactives: at the highest dose activation, negative = inhibition, hits mostly activators; hit rate 2.8% among 320,000; AID 485297; further: % of control where 0% means no effect; nearly all actives have a fitted effect of over 60% in size
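Luminescence read-out: Huh7 cells stably expressing Rab9-luciferase, treated 24 h with compound at 37 °C, then lysed with luciferase reagent for 10 min at ambient before reading.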
NPC1 promoter act: NPC1 promoter activation; hit rate 2.4% among 320,000; Potency, µM (series often up to 9.22 µM), for inactives: at the highest dose activation, hits mostly activators; AID 485313; Huh7 NPC1 promoter luciferase reporter, 24 h; further: % of control where 0% means no effect; nearly all actives have a fitted effect of over 60% in size
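Compounds in DMSO were transferred onto Huh7 NPC1-luciferase reporter cells pre-incubated 2 h; after 24 h at 37 °C, Amplite reagent was dispensed and luminescence recorded 10 min later.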
* hit, by the source's call; ? = inconclusive; · = no result shown; [ ] = remark or other dose. The call rests on the fitted dose curve; in most records, active means well fitted curve in the direction sought with a large enough effect; inconclusive means small, poorly fitted or top-dose-only effect, or another doubt; inactive means no such curve, though single readings can be large; an effect the other way counts as inactive or inconclusive. Potency means the concentration at half of the fitted maximal effect.

SMILES	SMN2 splice enh	KinaseGlo FLuc	ELG1 genotoxic	FLuc counter	Rab9 prom act	NPC1 promoter act
COc1ccc(C(=O)Cc2nnc(C)s2)cc1	?	-4%	?	19µM*	?	?
Cc1cc(OCC(=O)NNC(=S)NC(=O)c2ccc(Br)o2)ccc1Cl	·	·	-3%	-17%	-4%	3%
C(=N\NC1=Nc2cccc3cccc1c23)/c1ccccc1	4µM*	-1%	?	1.7µM*	4.5µM*	4µM*
CCc1ccc2c(COC(=O)c3n[nH]c4ccccc34)cc(=O)oc2c1	?	-5%	?	5.4µM*	?	?
C/C(=N/N=C1/NC(=O)CC(C(=O)O)S1)c1ccccc1 (stereo not drawn)	-13%	1%	0%	-4%	-1%	-3%
COC(C/C=C\[C@@H](O)COCc1ccccc1)OC	·	·	5%	0%	-2%	-5%
Cc1ccc(-c2cc(=O)c3cc(Cl)ccc3[nH]2)cc1	·	0%[39.9 µM]	?	0.54µM*	4µM*	?
c1ccc2cc(Sc3ncnc4c3oc3ccccc34)ccc2c1	-21%	7%	1%	17µM*	?	?
Cc1[nH]n(C(N)=S)c(=O)c1N=Nc1cccc([N+](=O)[O-])c1C	·	·	?	8.5µM*	2.5µM*	?
COc1cc(NC(=O)c2noc3c2CCC3)c(OC)cc1Cl	?	0%	6%	7%	0%	7%
Cn1cccc1C(=O)N1CCC[C@@]2(CCN(C(=O)Nc3cccc(F)c3)C2)C1	-2%	0%	·	·	·	·
COc1cccc(-c2cc(C(=O)Nc3ccc(F)cc3)[nH]n2)c1	·	·	·	1.7µM*	·	·
C=CCN(CC=C)S(=O)(=O)c1ccc2nc(NC(=O)C(C)C)sc2c1	-23%	3%	4%	6%	-22%	-26%
O=C(NCC1CCOCC1)C1CCC(=O)N(Cc2cccc(C(F)(F)F)c2)C1 (stereo not drawn)	·	·	-2%	-1%	-1%	-5%
CN1CCCN(C)C1c1cc([N+](=O)[O-])ccc1O	-11%[9.22 µM]	1%[7.66 µM]	·	·	·	·
O=C1C2C3C=CC(C2C(=O)N1C1CCCCC1)C1C2C(=O)N(C4CCCCC4)C(=O)C2C31 (stereo not drawn)	-35%	5%	-1%	-1%	-7%	-7%
CCOc1cccc(C(=O)Nc2cccc(C(C)=O)c2)c1	?	-1%	0%	?	22%	6%
O=S(=O)(c1ccc(-c2cn3ccccc3n2)cc1)N1CCOCC1	-43%	-3%	11%	?	2%	3%
Cc1nn(-c2ccc(N3CCCCC3)nn2)c(C)c1CCC(=O)Nc1ccc(F)cc1F	·	·	·	15µM*	·	·
COCCNC(=O)C(=O)NCC1OCCCN1S(=O)(=O)c1cccs1 (stereo not drawn)	12%	-3%	2%	1%	-3%	4%
NC(=O)c1c(NC(=O)c2cc3ccccc3o2)sc2c1CCC2	2.2µM*	-12%	0.92µM*	0.43µM*	0.22µM*	0.32µM*
COc1cc(NC(=O)CCc2nnc3ccc(N4CCC5(CC4)OCCO5)nn23)cc(OC)c1	·	·	0%	0%	4%	0%
Oc1c(N=Nc2ccccn2)ccc2ccccc12	-67%	11µM*	?	1.3µM*	-9%	-5%
O=[N+]([O-])c1ccc(-c2csc(N3CCCCCC3)n2)cc1	·	·	14%	12µM*	?	?
CCOc1ccc(C(=O)/C=C/c2cn(CN3CCN(C)CC3)c3ccccc23)cc1	17%	3%	7%	17µM*	18%	16%
SMILES	SMN2 splice enh	KinaseGlo FLuc	ELG1 genotoxic	FLuc counter	Rab9 prom act	NPC1 promoter act
CC(=O)Nc1ccc(C(=O)COC(=O)c2cccs2)c(F)c1	·	·	?	3.4µM*	3.5µM*	2.8µM*
CC1=C(C(=O)Nc2cccc(C(=O)NCc3ccc(F)cc3)c2)SCCO1	·	·	-3%	-18%	-10%	-4%
COc1cc(/C=C/c2nc3ccccc3c(=O)[nH]2)cc(Br)c1O	·	·	1%	-3%	3%	12%
O=C(Nc1ccccc1C(=O)N1CCOCC1)c1noc2c1CCCC2	9%	0%	0%	0%	-3%	3%
CCS(=O)(=O)N1Cc2ccccc2CC1C(=O)Nc1nc(C)cs1 (stereo not drawn)	1%	3%	?	19µM*	?	26%
O=C(Oc1ccc2c3c(c(=O)oc2c1)CCCC3)c1ccco1	6%	-7%	1%	17µM*	-1%	-5%
COc1ccc(CCN2C(=NC(=O)CCC(=O)O)SC3CS(=O)(=O)CC32)cc1OC (stereo not drawn)	11%	7%	-3%	27µM*	7%	-1%
CC(C)OC(=O)CSc1nc2cc3c(cc2cc1C#N)OCO3	?	0%	?	0%	?	4µM*
CCN(CC)c1ccc(/C=N/NC(=O)Cc2ccc(OC)c(OC)c2)cc1	·	·	1%	?	-13%	0%
C/C(=N\NC(=O)CC#N)C1COc2ccccc2O1 (stereo not drawn)	·	-1%	0%	4%	-2%	-5%
CS(=O)(=O)Cc1cccc(C(=O)NC2CCSc3ccccc32)c1 (stereo not drawn)	·	·	-15%	-1%	0%	2%
COc1ccccc1C(=O)Nc1ccnn1C1CCN(Cc2cnn(C)c2C)CC1	·	·	6%	2%	-4%	-1%
O=C(Nc1cccc(Cl)c1)NC1CC2CCC(C1)N2Cc1ccco1 (stereo not drawn)	5%	0%	0%	-2%	11%	0%
O=C(COC(=O)c1cc(S(=O)(=O)N2CCOCC2)ccc1O)NCc1ccc2c(c1)OCO2	·	·	-1%	7%	-3%	1%
O=C(O)c1ccc(N=Nc2c(-c3ccccc3)[nH]oc2=O)cc1	·	·	17%	11µM*	?	?
O=C(Nc1nc(-c2ccccn2)cs1)c1cc2ccccc2o1	-77%	-20%	-8%	5.4µM*	4%	9%
N#C/C(C(=O)Oc1ccccc1)=C1\C=CC=CN1	25%	-3%	?	19µM*	2.8µM*	3.5µM*
Cc1cc(C)n2nc(-c3ccc(Cl)cc3)cc2n1	·	·	15µM*	3.8µM*	3.5µM*	4µM*
Cc1cc(C)nc(-n2nc(C)c(Sc3ccc(F)cc3)c2N)n1	16µM*	-15%	?	11µM*	3.5µM*	2.5µM*
O=C(O)c1cccc(NC(=S)NCc2ccccc2)c1	·	0%	2%	15µM*	?	16%
CCC1=C2CC[C@H]3C(=O)N(CC)C(=O)[C@H]3[C@H]2[C@@]2(C)C(=NCC(=O)OC)OC(=O)N2C1=O	0%	-1%	·	·	·	·
c1ccc2c(c1)CCN(c1nc3cc4c(cc3s1)OCCO4)C2	·	·	?	0.11µM*	?	?
Cc1ccc(SCC(=O)Nc2nccs2)cc1	10%	-5%	?	?	?	?
Cc1ccc(NC(=O)N2CCN(c3cc(-c4noc(C)n4)ccc3C)CC2)c(F)c1	·	·	·	-1%	·	·
CCCCN(C)C(=O)CCC(=O)Nc1ccc2nc(N3CCOCC3)cc(C)c2c1	20µM*	0%	6%	?	?	?

High-throughput results: PubChem, National Center for Advancing Translational Sciences (NCATS)
